Bioassay records: PubChem BioAssay, several laboratories
proKLK7 act: activators of human kallikrein-7 zymogen | AID 652039 | 370,000 tested, 0.9% active | P49862 | purified proKLK7, EDANS-DABCYL substrate fluorescence; 100% is mature enzyme control, 0% vehicle | activation, % at 7 µM;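 active means activation above the mean of all tested compounds plus 3 SD, computed per campaign excluding outliers beyond control limits, cut at about 13% in these data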
ADAM10 inh: inhibits human ADAM10. recombinant ADAM10, EDANS/DABCYL FRET peptide cleavage, 3 h. O14672. inhibition, % at 7 µM. AID 720582. 370,000 tested, 0.62% active;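 active means inhibition above a per-campaign cutoff equal to the mean of compounds falling between control-based bounds plus 3 SD, cut at about 20% in these data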;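 further: 0% = DMSO wells while the 100% control is not disclosed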
ADAM17 inh: inhibitors of human ADAM17; recombinant ADAM17, EDANS/DABCYL FRET peptide cleavage; 370,000 tested, 0.83% active; inhibition, % at 6.95 µM; P78536;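 active means inhibition above the mean of compounds lying between control limits plus 3 SD, set per campaign, cut at about 8.5% in these data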;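 further: 0% = DMSO-only wells as the low control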
Target sequence (P78536 215-824 limits assumed): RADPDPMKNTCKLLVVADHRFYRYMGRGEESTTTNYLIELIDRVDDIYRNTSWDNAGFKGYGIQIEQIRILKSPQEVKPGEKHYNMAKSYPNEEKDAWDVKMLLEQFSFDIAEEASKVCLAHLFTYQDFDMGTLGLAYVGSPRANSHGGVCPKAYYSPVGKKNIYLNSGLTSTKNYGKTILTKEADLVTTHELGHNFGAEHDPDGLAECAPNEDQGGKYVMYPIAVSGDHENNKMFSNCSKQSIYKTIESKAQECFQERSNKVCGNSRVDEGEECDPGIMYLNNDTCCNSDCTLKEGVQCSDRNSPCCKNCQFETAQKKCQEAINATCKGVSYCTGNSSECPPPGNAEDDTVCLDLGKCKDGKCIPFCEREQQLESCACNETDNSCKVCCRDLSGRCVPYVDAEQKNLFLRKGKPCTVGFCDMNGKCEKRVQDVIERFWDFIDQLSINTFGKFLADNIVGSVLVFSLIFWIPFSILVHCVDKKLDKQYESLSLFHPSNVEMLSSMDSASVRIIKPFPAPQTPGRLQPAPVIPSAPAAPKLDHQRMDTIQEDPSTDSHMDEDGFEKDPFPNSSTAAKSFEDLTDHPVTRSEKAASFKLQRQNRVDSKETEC
NPR2 activator: GC-B (human) receptor activation; P20594; activation, % at 10 µM; 370,000 tested, 0.11% active; HEK293-GC-B cells, CNP EC30, cGMP TR-FRET; 0% at EC30 CNP, 100% saturating CNP;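 active means activation at 10 µM reaching about 35% in either raw or pattern-adjusted values, limit read from the data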
GC-A act: GC-A (human) enzyme activation | HEK293 GC-A cells, cGMP TR-FRET, EC30 ANP; 0% at EC30 ANP, 100% saturating ANP | activation, % at 10 µM | 370,000 tested, 0.14% active | AID 1671463; in the data active means activation above about 40%
ADAM10 ctr: ADAM10 inhibition, counter-screen for ADAM17 exosite hits | shares compounds with ADAM17 inh | recombinant ADAM10, EDANS/DABCYL FRET peptide cleavage, 3 h | inhibition, % at 6.95 µM | 2,900 tested, 47% active;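 active means mean inhibition over the triplicate runs exceeds the activity threshold set in the earlier primary screen, cut at about 20% in these data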;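 further: 0% = DMSO wells and 100% = marimastat wells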
ADAM17 confirm: human ADAM17 inhibition, confirmation; shares compounds with ADAM17 inh; recombinant ADAM17, EDANS/DABCYL QFRET peptide cleavage; inhibition, % at 6.95 µM; 2,900 tested, 65% active; AID 743257;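 active means mean inhibition across replicates above the hit cutoff set in the primary screen, cut at about 8.5% in these data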;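 further: 0% = DMSO wells and 100% = marimastat wells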
* hit, by the source's call; i = inactive; nt = no result shown. This is a sample that favours compounds with a hit; in the whole collection about 2.2% have one here.

SMILES	proKLK7 act	ADAM10 inh	ADAM17 inh	NPR2 activator	GC-A act	ADAM10 ctr	ADAM17 confirm
N#CCCN(C(=O)COC(=O)c1cccc(S(=O)(=O)Nc2ccc([N+](=O)[O-])cc2)c1)c1ccccc1	0.3	14.0	9.2*	-3.0	2.6	5.6	8.2
NC(=O)COC(=O)CC(c1ccccc1)c1ccccc1	0.6	1.4	-2.1	1.5	-0.7	nt	nt
O=C(NC(=S)Nc1ccc2c(c1)OCCO2)c1cccc2ccccc12	-0.4	19.4	10.9*	3.7	-4.2	17.9	11.2*
O=C(c1ccc(CS(=O)Cc2ccccc2Cl)o1)N1CCN(c2ccccn2)CC1 (stereo not given)	-0.1	-1.3	12.1*	8.5	-2.7	-5.2	1.5
CCCCC[C@H](C)N1C[C@@H](COCc2ccccc2)Oc2cc(N3CC[C@@H](O)C3)ccc2S1(=O)=O	0.2	7.1	6.7	7.5	-1.1	nt	nt
COC(=O)C1=C(C)N(CCCC(=O)O)C(=O)NC1c1ccccc1OS(=O)(=O)c1ccccc1[N+](=O)[O-] (stereo not given)	-1.1	-6.0	-1.7	-0.2	3.6	nt	nt
COc1ccc(NC(=O)C2CCN(S(=O)(=O)c3c(C)noc3/C=C/N(C)C)CC2)cc1	-1.7	-1.8	10.1*	-1.4	1.5	16.3	11.4*
COC(=O)C1C(O)=C(C=NCc2ccccc2)C(=O)CC1(C)C (stereo not given)	0.1	5.8	-1.8	-4.3	-2.4	nt	nt
O=C(COC(=O)COc1ccc(Br)cc1)NCc1ccc2c(c1)OCO2	-0.5	1.3	2.8	3.4	3.8	nt	nt
COc1cccc(CNc2ccc([N+](=O)[O-])cc2C)c1	0.5	16.9	11.8*	0.4	1.7	14.7	12.4*
C/C(C=NNC(=O)CSc1nnc(-c2ccccc2)n1-c1ccc(C)cc1)=C\c1ccco1	-0.5	6.8	4.3	-12.1	-15.9	nt	nt
COC(=O)C1=C(C)N(Cc2ccc(Br)cc2)C(=S)NC1c1ccc(F)cc1 (stereo not given)	-0.1	10.1	9.3*	-8.9	-6.1	19.3	12.0*
O=C1c2ccccc2NC(c2ccc(O)c(O)c2)N1c1ccccc1Cl (stereo not given)	6.2	-107.8	-38.0	-1.6	-1.4	nt	nt
Cc1ccc(SCC(=O)OCC(=O)NCc2ccco2)cc1	-0.2	-4.4	9.2*	-2.6	0.2	7.7	4.0
CCCN1C2=C(C(=O)CC(C)(C)C2)C(c2ccc(F)cc2)C2=C1c1ccccc1C2=O (stereo not given)	0.0	-3.0	-7.7	-7.9	-14.1	nt	nt
C[C@@H]1CN([C@H](C)CO)C(=O)c2cc(NS(=O)(=O)c3ccc(F)cc3)ccc2O[C@@H]1CN(C)Cc1ccc(Cl)c(Cl)c1	-0.3	14.2	9.6*	-5.7	-0.5	39.5*	19.1*
O=C(NCc1ccc(Cl)c(Cl)c1)c1cc(C2CCCCN2C(=O)C2CCCCC2)on1 (stereo not given)	1.1	17.1	10.2*	-1.5	2.1	8.5	8.0
O=C(NC(Cc1ccccc1)C(=O)N1CCCCC1)c1ccccc1 (stereo not given)	-0.1	2.1	9.3*	-2.2	-6.7	8.1	5.3
Cc1ccc(S(=O)(=O)N(CC(=O)NC2CCC(C)CC2)c2cc(C)cc(C)c2)cc1 (stereo not given)	-0.7	0.1	1.1	0.4	-3.5	nt	nt
Cc1ncc(CO)c(/C=N/NC(=O)c2ccoc2C)c1O	-65.0	i	-428.5	-31.5	-16.3	nt	nt
CN1CCN(c2ccc3c(c2)Oc2ccccc2CN(Cc2cn(Cc4cccc(C(F)(F)F)c4)nn2)S3(=O)=O)CC1	0.0	3.6	3.4	10.1	-0.4	nt	nt
C=C(C)CN1CCN(S(=O)(=O)c2ccc(C)c(N(C)S(=O)(=O)c3ccc(C)cc3)c2C)CC1	0.0	6.5	10.4*	3.3	-1.6	14.4	11.2*
Cc1cccc(NC(=O)CSc2nnc(SCc3ccc(Cl)cc3)s2)c1	1.4	11.8	8.8*	4.9	-3.5	14.9	11.7*
CC(C)C(=O)N1CCN(c2ccc(NC(=O)c3cccs3)cc2Cl)CC1	0.8	10.9	9.1*	-3.4	1.4	8.1	6.1
CC1C(=O)C(C)C(c2cc(Cl)ccc2O)NC1c1cc(Cl)ccc1O (stereo not given)	-0.3	17.9	9.6*	5.0	0.5	32.5*	16.5*
SMILES	proKLK7 act	ADAM10 inh	ADAM17 inh	NPR2 activator	GC-A act	ADAM10 ctr	ADAM17 confirm
Cc1cc(C(=O)Nn2c(-c3ccc(Br)cc3)nc3ccccc3c2=O)ccc1[N+](=O)[O-]	-0.7	13.5	8.9*	3.1	0.6	24.3*	11.9*
COC(=O)[C@]12C[C@H](CC(=O)NCCCCc3ccccc3)C(=O)N(Cc3ccco3)C1=C[C@H](C1CCCC1)O[C@@H]2C	-0.2	16.2	1.2	-6.1	-16.7	nt	nt
COC(=O)c1cc(C(c2ccccc2O)C2CCCO2)n2cccc(C(C)(C)C)c12 (stereo not given)	-8.9	-260.7	-65.7	-22.8	-29.5	nt	nt
CN(C)C(=O)c1ccc(NC(=O)c2cc(-c3ccco3)nc3ccccc23)cc1	3.6	-174.2	-58.2	-1.7	0.9	nt	nt
CCOc1cc(S(=O)(=O)n2cc(-c3ccc(F)cc3)c(N)n2)cc(OCC)c1OCC	-0.2	17.8	10.9*	8.8	-1.9	30.6*	17.5*
COc1ccc(-c2nnc3n2N=C(c2cccc([N+](=O)[O-])c2)CS3)cc1	0.2	-17.1	-1.7	11.3	22.4	nt	nt
FC(F)(F)c1ccccc1CN1CCCc2nc(-c3ccccc3)ccc21	1.1	-68.7	-18.1	-0.1	0.0	nt	nt
Clc1ccc(-n2c(SC/C=C/c3ccccc3)nnc2-c2cccnc2)cc1	-0.2	18.8	14.2*	-19.7	-22.0	1.3	6.2
COC(=O)C1CN(Cc2ccccc2)CCS(=O)(=O)N1Cc1cn(Cc2cccc(Cl)c2)nn1 (stereo not given)	-0.5	1.4	-0.5	-5.8	-9.8	nt	nt
O=C(COC(=O)CCc1ccc(S(=O)(=O)N2CCCCC2)cc1)Nc1cccc2ccccc12	0.9	17.6	12.8*	-6.5	-3.6	26.2*	11.5*
CNC(=S)NNC(=O)c1ccccc1Br	0.1	1.0	0.8	2.9	-2.4	nt	nt
